# Counter-ions that a name gives are not always drawn.
# Tested on: E18 rat cortical neuron-glia co-culture
# Assay: myelination (MBP fiber length per Olig2+ nucleus), % of 1 µM DAPT response (DMSO = 0) (% of DAPT); higher = more myelination, active = 50 or more
# Conditions: 5 µM; treatment time: 8 days (DIV5-DIV13)
# Procedure, shortened: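 Library compounds at 1 or 5 µM in myelination medium were applied from DIV5 to DIV13 to papain-dissociated E18 rat cortical co-cultures seeded at 20,000 cells/well on poly-d-lysine/laminin 96-well plates. Fixed cells (4 % paraformaldehyde) were immunostained for MBP and Olig2 with DAPI, and four 10X fields were analysed in each duplicate well. Continuous straight MBP fiber length per Olig2+ nucleus was set to 0 for 0.1 % DMSO and to 100 for a 1 µM positive control.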
row,SMILES,myelination
1,Fc1cncnc1 [5-fluoropyrimidine],4.98 (inactive)
2,OCc1cccnc1 [Nicotinyl Alcohol],-10.1 (inactive)
3,O=c1c(O[C@@H]2O[C@H](CO)[C@@H](O)[C@H](O)[C@H]2O)c(-c2ccc(O)c(O)c2)oc2cc(O)cc(O)c12 [Isoquercitrin],-11.7 (inactive)
4,CC(=O)CCCCn1c(=O)c2c(ncn2C)n(C)c1=O [Pentoxifylline],-23.8 (inactive)
5,C[C@]12CC[C@@H]3c4ccc(OS(=O)(=O)O)cc4CC[C@H]3[C@@H]1CCC2=O [Estrone sulfate],5.79 (inactive)
6,Nc1nc2ccc(Cl)cc2c2nc(-c3ccco3)nn12,-3.25 (inactive)
7,CN(C)[C@@H]1C(O)=C(C(N)=O)C(=O)[C@@]2(O)C(O)=C3C(=O)c4c(O)ccc(Cl)c4[C@@H](O)[C@H]3C[C@@H]12 [Demeclocycline],-12.1 (inactive)
8,CC(=O)N1CCN(c2ccc(OCC3COC(Cn4ccnc4)(c4ccc(Cl)cc4Cl)O3)cc2)CC1 (configuration not stated) [Ketoconazole],-46.2 (inactive)
9,CNCCC=C1c2ccccc2CCc2ccccc21 [Nortriptyline],54.7 (active)
10,COc1ccccc1N1CCN(CCCNc2cc(=O)n(C)c(=O)n2C)CC1 [Urapidil],-23.7 (inactive)
11,O=C(NCCO[N+](=O)[O-])c1cccnc1 [Nicorandil],-1.77 (inactive)
12,CN1CC(=O)N2[C@H](c3ccc4c(c3)OCO4)c3[nH]c4ccccc4c3C[C@@H]2C1=O [Tadalafil],-34.9 (inactive)

# Source: the supplement of paper PMC4840960
